Compound activity deposited in PubChem by National Center for Advancing Translational Sciences (NCATS).
Only some compounds are listed: those with a hit (about 21% of all), similar ones and a draw of the others.
Cycloheximide cs: counter-screen for Shiga toxin inhibitors: cycloheximide protein synthesis inhibition. max response, %. AID 2314. cell reporter, cycloheximide protein synthesis inhibition counterscreen. 300,000 tested, 12% active; in the data active means max response mostly above about 13%, no sharp cut-off; inactive means mostly below about 14%; further: read at 38.3 µM for the half of the compounds with a filed dose; 0% is about no effect
NS1 function inh: blocks influenza NS1 protein function | AID 2326 | Potency, µM (doses to about 46.1 µM), for the others: top-dose activity, positive = more growth | 270,000 tested, 0.4% active; calls by dose curve; further: potency means the concentration at half of the fitted maximal effect; actives are rising curves; nearly all actives have a fitted effect of over 50% in size
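S. cerevisiae expressing influenza A NS1, grown in glucose, washed, then diluted 1:100 into pH 6.0 -URA galactose medium with 23 nl compound. Growth recovery read as OD600; NS1-free strain serves as control.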
Shiga inhibitor: Shiga toxin inhibition; Vero cells, Shiga toxin protein synthesis inhibition reporter; inhibition, % at 38.7 µM; 290,000 tested, 9.2% active; AID 2315; in the data active means inhibition mostly above about 28%, no sharp cut-off; inactive means mostly below about 43%; further: 0% is about no effect
SARS PLpro yeast: blocks SARS-CoV papain-like protease in a yeast assay; S. cerevisiae expressing SARS-CoV PLpro, growth rescue; Potency, µM (titrated, usually from 32.9 µM), for the others: at the top dose activity, positive = growth rescue, usual class: activators; 330,000 tested, 0.19% active; calls by dose curve; further: potency means the concentration at half of the fitted maximal effect; 0% is about no effect; nearly all actives have a fitted effect of over 55% in size
Pf growth 48h: inhibits P. falciparum growth in the first generation, 48 h | P. falciparum luciferase growth in erythrocytes, 48 h | 310,000 tested, 5.9% active | AID 504832 | Potency, µM (titrated, usually from 28.7 µM), for the others: at the highest dose activity change, negative = inhibition, actives largely listed as inhibitors; further: potency means the concentration at half of the fitted maximal effect; on the % scale 0 is the no-effect control and ±100 the full control effect
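Here the parasites carry a stable luciferase gene and grow inside erythrocytes in Albumax-based RPMI medium with compound for one erythrocytic cycle. Activity is scored as loss of luminescent signal.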
Pf growth 96h: P. falciparum growth inhibition at 96 hour, primary screen for plastid delayed-death inhibitors | P. falciparum luciferase reporter growth, 96 h | Potency, µM (series often up to 28.7 µM), without a hit: top-dose activity change, negative = inhibition, hits mostly inhibitors | 320,000 tested, 6.9% active | AID 504834; further: potency means the concentration at half of the fitted maximal effect; on the % scale 0 is the no-effect control and ±100 the full control effect
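Compounds incubated with erythrocytes infected by luciferase-expressing P. falciparum (2% hematocrit, 0.05% parasitemia final) for 96 hours, 37 C in 5% CO2. Growth inhibition scored as decreased luciferase luminescence.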
* marks the source's active call; other numbers are inactive results; i = inactive; ? = inconclusive; · = no result given; [ ] = another dose, or the depositor's remark. Unless noted, the call rests on the fitted dose curve; in most records, active means well fitted inhibition curve with a large enough effect; inconclusive means small, poorly fitted or top-dose-only effect, or another doubt; inactive means no such curve, though single readings can be large or run the other way.

SMILES | Cycloheximide cs | NS1 function inh | Shiga inhibitor | SARS PLpro yeast | Pf growth 48h | Pf growth 96h
c1ccc2oc(-c3ccc(Nc4nc(N5CCCC5)nc(N5CCOCC5)n4)cc3)nc2c1 | 3 | 3% | 8 | 0% | 10% | 25%
COc1cccc(C(=O)Nc2nnc(SCC(=O)NC3CCCC3)s2)c1 | 7 | 2% | 31 | 1% | 31% | 10%
CC1(C)S[C@@H]2[C@H](NC(=O)COc3ccccc3)C(=O)N2C1C(=O)OCc1cc2ccccc2n1S(=O)(=O)c1ccccc1 (some centres undefined) | -3 | 20% | -12 | 7% | -16% | 13µM*
COc1cccc(-c2nnc(SCc3nc4ccccc4s3)n2C)c1 | 24* | 1% | 16 | 1% | · | ?
Cc1c(C(=O)c2ccc(F)cc2)c2ccccn2c1CCc1ccccn1 | 7 | -12% | 20 | -5% | 0% | 4.1µM*
COc1ccc(OC)c(NC(=O)c2sc3ncnc(N4CCN(c5ccccn5)CC4)c3c2C)c1 | -3 | 0% | 16 | 3% | 8.3µM* | ?
CN(C)CCNC(=O)C(=O)c1c(-c2ccccc2)cc2ccccn12 | -1 | · | 16 | 1% | -3% | -4%
O=C(c1nc2ccccc2s1)N1CCSCC1 | 29* | 4% | 135* | 2% | 99% | ·
Cc1ccc(C(=O)N2CCOCC2)c(F)c1F | 11 | · | 17 | 0% | 37% | 22%
COc1cccc(C(=O)NC(=S)Nc2cccnc2)c1 | 26* | 11% | 43* | -19% | 98% | -26%
COc1cc(CNCCSc2nnnn2C)cc(Br)c1OCc1ccccc1 | -2 | 3% | -6 | 0% | ? | 2%[5.75 µM]
NC(=O)c1ccc(NC(=O)COC(=O)CCCOc2ccccc2)cc1 | · | · | · | 1% | 58% | 15%
CCc1cccc(CC)c1NC(=O)C1SC(=Nc2ccccc2C)C(c2nc3ccccc3s2)=C1N (centres undefined) | -5 | 26% | -4 | -9% | · | 7.4µM*
Cc1sc2nc(C(C)Sc3n[nH]c(N)n3)[nH]c(=O)c2c1C (centres undefined) | -1 | · | -5 | -5% | ? | -40%
COC(=O)C1=C(c2ccc(F)cc2OCc2ccccc2)C[C@@H]2CC[C@H]1N2C(=O)NCC1CC1 | · | · | · | 1% | 10µM* | ?
O=C(CC1SC(=O)N(c2ccccc2)C1=O)Nc1ccccc1 (centres undefined) | 51* | -91% | 51* | -17% | 43% | ·
O=C(CSCc1cccc(Br)c1)N=Nc1c(O)[nH]c2ccccc12 | 1 | -50% | -10 | -18% | 10% | -22%
CC(=O)c1ccccc1C(=O)NCc1cccnc1 | -2 | 4% | 2 | 7% | 2% | 19%
Cc1cc(/C=C2\SC(=O)N(C)C2=O)c(C)n1-c1ccc(S(N)(=O)=O)cc1 | 22* | 2% | 42 | -1% | -6% | 36%
NC(=O)CC(NC(=O)Cc1ccc(Cl)cc1)c1ccc(N2CCC(Cc3ccccc3)CC2)c([N+](=O)[O-])c1 (centres undefined) | -1 | 8% | 1 | -10% | 33% | ?
CCn1c(CCNC(=O)c2ccc(Cl)c(Cl)c2)nnc1SCCOc1ccc(OC)cc1 | 1 | 14% | 12 | 2% | ? | 10µM*
O=C(NCCc1ccccc1)c1cnc(Cl)c(Cl)c1 | 31* | -5% | 105* | -2% | · | 9%
COc1ccc(Cn2c(C)nnc2-c2cnn(C)c2N)cc1 | 2 | · | 6 | 2% | i | 44%
O=C(NC1CCCC1)c1cccc(Cl)c1 | 7 | · | 14 | -3% | 0% | 16%
CC1CCN(S(=O)(=O)c2cccc(C(=O)NCc3cccs3)c2)CC1 | -2 | -8% | -7 | 0% | 0% | 1%
SMILES | Cycloheximide cs | NS1 function inh | Shiga inhibitor | SARS PLpro yeast | Pf growth 48h | Pf growth 96h
O=C(Cc1ccccc1Cl)NCc1cccnc1 | -1 | 5% | · | 1% | -9% | 0%
O=C(CCCN1C(=O)C(c2ccccc2)Oc2cccnc21)NCCc1ccc(Cl)cc1 (centres undefined) | 1 | 9% | 6 | -2% | ? | 9.3µM*
Cc1ccccc1CSc1nnc(C)n1N | -3 | 4% | -1 | 0% | -7% | ?
N#Cc1c(-c2cccs2)nc(SCc2ccc(Cl)cc2)[nH]c1=O | 1 | 9% | -6 | -2% | 66% | ?
Cc1nn(C(C)C(=O)NC2CCCCC2)c(=O)c2nn(-c3ccccc3)c(C)c12 (centres undefined) | 12 | 4% | -3 | -1% | -3% | 12µM*
Cc1cc2nc(-c3cccc(NC(=O)c4ccc(Br)o4)c3)oc2cc1C | 41* | -3% | 80 | 13% | 44% | ·
CCCCn1c(C)c(C(=O)OCC)c2c(CN3CCCC3)c(O)ccc21 | 1 | 4% | 18 | 2% | · | 4.7µM*
COc1ccc(C(=O)NCCS(=O)(=O)N(C)Cc2ccccc2)cc1 | · | · | · | 3% | -11% | 2%
COc1ccc(C2=CC(c3cccc(C)c3)n3nnnc3N2)cc1 (centres undefined) | 28* | · | 43 | · | · | ·
COc1ccc(C2CC(=O)C3=C(C2)NC(C)=C(C#N)C3c2ccc(N(C)C)cc2)cc1 (centres undefined) | 18 | ? | -8 | 11% | 6.6µM* | 10%
COc1ccc(/C=C\C(=O)NCc2ccc3[nH]c(C)cc3c2)cc1OC | -2 | ? | -9 | 19% | -2% | -28%
O=C(CNC1CCCCC1)Nc1cccc(C(F)(F)F)c1 | -1 | -5% | -11 | 23% | -23% | 9.3µM*
Cc1ccc(SCCSc2nc(C)cc(=O)[nH]2)cc1 | 40* | 4% | · | -1% | -2% | -14%
Cc1ccc(C2(C)NC(=O)N(CC(=O)NNC(=O)c3ccoc3C)C2=O)cc1 (centres undefined) | · | · | · | 6% | 2% | 16%
Cc1cc(C)n(CCN(C)c2nc3nonc3nc2NC2CC2)n1 | -2 | 4% | -20 | 1% | 0% | 20%
O=C(O)Cc1ccc(OCc2ccc(Cl)nc2)cc1 | 10 | · | 38 | 1% | 2% | 102%
Cc1cc(Cl)ccc1C(=O)C1CCCN(C(=O)c2cscn2)C1 (centres undefined) | -2 | -4% | -9 | -2% | 40% | ?
COc1ccc(NS(=O)(=O)c2cc(C(=O)N3CCN(C/C=C/c4ccccc4)CC3)ccc2C)cc1 | · | · | · | 2% | 12µM* | ?
